Results published in PubChem BioAssay AID434958 (Southern Research Specialized Biocontainment Screening …, 2010).
The whole screen tested about 1,200 compounds, of which about 400 (33%) were called active. How the calls were made is not given here. Only a sample is shown. Entries with a potency or affinity are not part of this list.

Assay: mammalian cell cytotoxicity, dose response, cytotoxicity control (AID 434958);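 further: cells exposed to compound for 72 hours before readout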
Settings: cytotoxicity counter-screen; series mostly up to 40 µM

Row | SMILES | outcome
1 | CCOC(=O)c1sc(NC(=O)CN2CCN(c3ccc(OC)cc3)CC2)nc1C | inactive
2 | O=c1cc(C(F)(F)F)c2sc(N3CCCCC3)nc2[nH]1 | inactive
3 | COc1ccc(NC(=O)CCC2CCCC2)cc1OC | inactive
4 | CCN(CC)C(=O)COc1ccc(-c2nnc(Nc3ccc(OC)c(C(=O)NC)c3)c3ccccc23)cc1 | inactive
5 | CCCc1cc(C(=O)Nc2ccc(C(C)=O)cc2)no1 | inactive
6 | O=C1c2cccc3c(N4CCCCC4)ccc(c23)C(=O)N1c1ccccn1 | inactive
7 | COC(=O)c1ccc(-c2cc(C(=O)O)c3cc4c(cc3n2)OCCO4)cc1 | inactive
8 | C/C(=N\NC(=O)c1csc2ccccc12)c1ccc(O)cc1 | inactive
9 | C/C(=N\NC(=O)c1ccncc1)c1c(O)n(-c2ccccc2)c(=O)[nH]c1=O | inactive
10 | C/C(=N/NC(=O)c1ccccn1)c1ccncc1 | inactive
11 | O=C(NN=C(Cc1ccccc1)Cc1ccccc1)c1ccccc1F | inactive
12 | S=C(Nc1ccccc1Cl)N1CCCC(c2ccccc2)=N1 | inactive
13 | CCN(CC)c1ccc(C=N/C(C#N)=C(\N)C#N)cc1 | inactive
14 | COc1nc(-c2ccccc2)ccc1-c1noc(-c2cccnc2)n1 | inactive
15 | CCn1nc(C)c([N+](=O)[O-])c1C(=O)NNC(=O)c1ccccc1Cl | inactive
16 | COc1cccc(-c2ccc(-c3noc(-c4ccccc4F)n3)c(OC)n2)c1 | inactive
17 | Cc1cc(Br)cc2c(C(=O)NCC3CCCO3)cc(-c3ccccc3)nc12 (centres undefined) | inactive
18 | CCCn1c2ccccc2c2nnc(SCC(=O)OCC)nc21 | inactive
19 | CC(C)(C)c1cc(Cc2ccccc2)[nH]n1 | inactive
20 | COc1ccc([N+](=O)[O-])cc1NS(=O)(=O)c1ccc(Cl)c(C(=O)Nc2sc3c(c2C#N)CCCCC3)c1 | inactive
21 | CCCC(=O)Nc1nc(-c2ccccc2)ns1 | inactive
22 | Cc1ccc(C)c(S(=O)(=O)N2CCN(CC(=O)NC(C)c3ccccc3)CC2)c1 (centres undefined) | inactive

Row | SMILES | outcome
23 | O=c1oc(-c2ccccc2F)nc2scc(-c3ccccc3)c12 | inactive
24 | Cc1ccc(C2=NN(C(=O)CN3C(=O)c4ccccc4S3(=O)=O)C(c3ccco3)C2)cc1 (centres undefined) | inactive
25 | COCCOC(=O)c1c(C)oc2ccc(OCc3cc(C(=O)OC)oc3C)cc12 | inactive
26 | Cc1sc2nc(C(C)Nc3ccccc3N3CCOCC3)[nH]c(=O)c2c1C (centres undefined) | inactive
27 | CCCc1cc(NC(=O)COC(=O)c2nccnc2N)n(-c2ccccc2)n1 | inactive
28 | CC(C)CCN1CC(O)=C(c2nc3ccccc3[nH]2)C1=N | inactive
29 | O=C(Nc1nc(-c2ccc3c(c2)OCCO3)cs1)c1ccc(S(=O)(=O)N2CCCCC2)cc1 | inactive
30 | O=C(Nc1nnc(-c2ccc3c(c2)OCCO3)o1)C1CCCCC1 | inactive
31 | CCSc1nnc(NC(=O)CSc2nccn2-c2cccc(C)c2)s1 | inactive
32 | Cc1c(C(=O)NCCC2=CCCCC2)sc2ncnc(N3CCCCC3C)c12 (centres undefined) | inactive
33 | Cc1cc(C)c(NC(=O)CC(C)(C)C)c(Cl)c1 | inactive
34 | COc1ccc(OC)c(NC(=O)CS(=O)(=O)c2ccccc2)c1 | inactive
35 | Cc1cc(C)c2oc(-c3ccc(Cl)c(NC(=O)c4ccc(C#N)cc4F)c3)nc2c1 | inactive
36 | Cc1ccc(OCC(=O)Nc2ccc(-c3nc4ncccc4o3)cc2)c(C)c1 | inactive
37 | CCc1ccc(NC(=S)Nc2ccc3cn[nH]c3c2)cc1 | inactive
38 | NC(=S)N/N=C/c1ccc([N+](=O)[O-])cc1 | inactive
39 | O=C(COC(=O)c1ccc(Cl)cc1[N+](=O)[O-])NNC(=O)c1cccs1 | inactive
40 | NNC(=S)NC1CC2CC1C1C=CCC21 (centres undefined) | inactive
41 | CCc1nc2scc(-c3cccs3)c2c(=O)o1 | inactive
42 | Cc1c(-c2ccncc2)oc2ccc(Br)cc2c1=O | inactive
43 | Cc1ccc2c(Cl)cc(Cl)c(OCc3c(C)noc3C)c2n1 | inactive
44 | O=C(N/N=C/c1ccc(OC(=O)c2ccc3c(c2)OCO3)cc1)c1cncc(Br)c1 | inactive

Row | SMILES | outcome
45 | Cc1ccc(/C=N\NC(=O)c2csnn2)cc1 | inactive
46 | Cc1cccc(C)c1NC(=O)C1CC2CCC1C2 (centres undefined) | inactive
47 | COC(=O)c1c(NC(=O)c2ccc(C)cc2)csc1C | inactive
48 | Cc1ccc(C)c(N2CCN(CC3CC=CCC3)CC2)c1 (centres undefined) | inactive
49 | Cc1cc(Br)ccc1NC(=O)c1ccccc1-c1ccccc1 | inactive
50 | O=C(COC(=O)C1CC1)NCc1ccccc1Cl | inactive
51 | Cc1ccc(C2=N/C(=C\c3cccc(F)c3)C(=O)O2)cc1 | inactive
52 | COC(=O)c1sc(-c2ccc(C(C)(C)C)cc2)cc1NC(=O)CCC(=O)O | inactive
53 | O=C(COc1ccc(Cl)cc1)OCC(=O)N1CCCCCC1 | inactive
54 | Cc1ccc(C)c(-n2c(-c3ccco3)n[nH]c2=S)c1 | inactive
55 | O=C(NN1C(=O)c2cc(Br)ccc2NC1c1ccccc1Cl)c1ccncc1 (centres undefined) | inactive
56 | COc1ccc2cc(C3=CCCCC3)ncc2c1 | inactive
57 | CCOc1ccc(-c2nnc(-c3ccc(OC)cc3)o2)cc1 | inactive
58 | COc1cccc(/C=C/c2[nH]c(=O)[nH]c(=O)c2[N+](=O)[O-])c1O | inactive
59 | COc1ccc(-c2cc(C(N)=O)nc(N3CCCCCC3)n2)cc1 | inactive
60 | COc1ccccc1C(=O)Nc1sc2c(c1C(=O)NCc1ccco1)CCCC2 | inactive
61 | O=C(Cn1cnc2sc3c(c2c1=O)CCCC3)NCC(=O)Nc1ccccc1F | inactive
62 | O=c1oc(-c2cccs2)nc2sc3c(c12)CCCC3 | inactive
63 | CC(C(=O)Nc1sc2c(c1C(=O)NCc1ccco1)CCCC2)N1C(=O)c2ccccc2C1=O (centres undefined) | inactive
64 | O=c1oc(-c2ccco2)nc2sc3c(c12)CCCCC3 | inactive
65 | N#Cc1cc2c(nc1SCC(=O)Nc1sc3c(c1C#N)CCC3)CCCC2 | inactive
66 | CCOc1nnnc2c1sc1nc(N3CCOCC3)c3c(c12)CCCC3 | inactive

Row | SMILES | outcome
67 | Fc1ccc(C2Nc3cccc4cccc(c34)N2)cc1 | inactive
68 | CCC(CC)C(=O)Nc1ccc(Sc2ccc([N+](=O)[O-])cc2)cc1 | inactive
69 | Cc1nc(S/C(=C\c2ccc(OCc3ccccc3Cl)cc2)C(=O)O)n[nH]1 | inactive
70 | CCn1nnnc1SCC(=O)c1ccc(C)cc1C | inactive
71 | CSc1ccccc1C(=O)Nc1ccc2c(c1)OCCO2 | inactive
72 | O=C(NN=C1CCCC1)c1cccs1 | inactive
73 | CC(C)OCc1c(C(=O)Nc2nccs2)oc2ccccc12 | inactive
74 | COc1ccc(/C=N/Nc2nc(-c3ccc(C)cc3)c(NC(C)=O)s2)cc1OC | inactive
75 | COc1ccc(-c2cc(C(F)F)nc(-n3nc(C)cc3C)n2)cc1 | inactive
76 | Cc1onc(-c2c(Cl)cccc2Cl)c1/C(N)=N/OC(=O)C1CC1 | inactive
77 | CCOc1ccc2cc(S(=O)(=O)N3CCCCC3)ccc2c1 | inactive
78 | COc1cccc(-n2c([S-])c(C(=O)Nc3ccc(S(=O)(=O)N4CCOCC4)cc3)[n+]3cc(C(N)=O)ccc23)c1 | inactive
79 | S=C(Nc1ccc(Cl)cc1)c1nc2ccccc2s1 | inactive
80 | COc1ccc(NC(=O)CSc2nncn2C)c([N+](=O)[O-])c1 | inactive
81 | O=C(/C=C/c1ccccc1)NC1CC2CCC1C2 (centres undefined) | inactive
82 | O=C(CSc1n[nH]c(=O)n1C1CC1)c1ccc2c(c1)OCCO2 | inactive
83 | CC1(c2ccc([N+](=O)[O-])cc2)NC(=O)N(CC(=O)c2ccc3c(c2)OCO3)C1=O (centres undefined) | inactive
84 | O=S(=O)(Nc1ccccc1)c1ccc2c(c1)CCO2 | inactive
85 | Cc1ccc(-c2nc3[nH]c(=O)cc(NC(=O)C(C)C)n3n2)cc1 | inactive
86 | COCCNC(=S)N/N=C(\C)c1cccc(OC)c1 | inactive
87 | CCOCC(=O)Nc1ccc(F)c(F)c1 | inactive
88 | O=C(CC12CC3CC(CC(C3)C1)C2)NCc1ccc(F)cc1 | inactive

Row | SMILES | outcome
89 | O=c1c2c(nc3n1CCCCC3)sc1c(O)c(Br)ccc12 | inactive
90 | COc1ccc(-c2csc(/C=C/c3ccc4c(c3)OCO4)n2)cc1OC | inactive
91 | COc1cc(NC(=O)c2ccc(Cl)cc2)c(OC)cc1NC(=O)CN1CCOCC1 | inactive
92 | Cc1ccccc1NC(=O)c1ccc(CN(c2ccccc2)S(=O)(=O)c2ccccc2)cc1 | inactive
93 | CN(C)S(=O)(=O)c1ccc(NC(=O)c2cc3ccccc3o2)cc1 | inactive
94 | CNC(=O)Nc1cccc(-c2cc(-c3c(Cl)cccc3Cl)no2)c1 | inactive
95 | O=c1oc(-c2ccccc2)nc2sc3c(c12)CCC3 | inactive
96 | C=CCn1cc(C(=O)NCCCOC)c(=O)c2cc(S(=O)(=O)N(CC)CC)ccc21 | inactive
97 | CC(OC(=O)c1ccc([N+](=O)[O-])o1)C(=O)NC1CCCCC1C (centres undefined) | inactive
98 | C#CCOc1c(Cl)cc(/C=N/NC(N)=S)cc1OCC | inactive
99 | BrC(=C\c1ccccc1)/C=N/N1CCN(c2ccccn2)CC1 | inactive
100 | Cc1ccc(C(=O)N2CCC3(CC2)Oc2ccc(F)cc2C(=O)C32CC(c3cccnc3)=NO2)s1 (centres undefined) | inactive
101 | O=C(Nc1c2c(nc3ccccc13)CCCC2)c1ccccc1F | inactive
102 | COc1ccc(C(=O)Nc2ccc3nc(N4CCCCC4)cc(C)c3c2)c(OC)c1 | inactive
103 | COc1ccc(-c2sc3cc(OC)c(OC)cc3c2C#CCCO)cc1 | inactive
104 | CCN(CC(=O)Nc1ccccc1OC)C(=O)c1cc(S(=O)(=O)N2CCCCCC2)ccc1OC | inactive
105 | C/C(=N\NC(=S)NCc1ccccc1)c1cccc(Br)c1 | inactive
106 | O=C(Cc1cccc2ccccc12)N/N=C/c1ccc(O)c([N+](=O)[O-])c1 | inactive
107 | O=C(COc1cccc2cccnc12)N/N=C/c1ccc(O)cc1 | inactive
108 | CN(C)c1ccc(S(=O)(=O)NCC(=O)OCC(=O)Nc2cccc(Cl)c2)cc1[N+](=O)[O-] | inactive
109 | O=C(NCc1nc2ncc(Br)cc2[nH]1)c1ccccc1 | inactive
